Test results taken from PubChem BioAssay AID1224862 (National Center for Advancing Translational Sciences (NCATS), 2016).
Results filed as inconclusive are left out. Entries that show only a call come without a potency. Calls of active or inactive are those of the source. Calls follow the shape of the dose curve; as a rule, active = well fitted cell-killing curve with a large enough effect; inconclusive = small, poorly fitted or top-dose-only effect, or effect the other way; inactive = flat fitted curve, though single readings scatter.

Assay: Compound cytotoxicity measured by an ATP content assay as a counter-screen for lead compounds in human astrocytoma cell line (SNB-19)
Conditions: SNB-19 astrocytoma viability, ATP luminescence; series mostly up to 46.1 µM
Procedure: National Center for Advancing Translational Sciences [NCATS] Johns Hopkins University School of Medicine Florida State University Assay Overview: Many compounds can cause cytotoxicity at high compound concentrations. […] The compound cytotoxicity may also cause side effects or toxicity in human. Thus, the compound cytotoxicity needs to be measured in each cell type and each compound incubation time - same as these in the compound screening assay. The compound cytotoxicity can be measured by cell viability assays such as the ATP content assay. We use an ATP content assay kit for cell viability measurement. It measures ATP content (level) in human astrocytoma cell line (SNB-19) using a luminescence readout that is proportional to viable cell numbers. Decrease in the luminescence signal after the compound treatment indicates reduced cell viability and cell death caused by compound treatment.
Assay Protocol Summary: The medium for SNB-19 cells is composed of RPMI 1640 (ATCC, Cat.# 30-2001), 10% fetal bovine serum (FBS) (GE healthcare Life Sciences, Cat.# SH30071.03), and 1% Pen/Strep (Gibco, Cat.# 15140-122). The ATP content assay kit (PerkinElmer, Cat.# 6016731) was used to determine cell viability. The reagent was reconstituted and prepared as described by the manufacturer. Cells were seeded in 384- or 1536-well assay plates and cultured at 37 C with 5% CO2 for 16 to 20 hours. The typical cell seeding density in the 1536-well plate assay is 250 cells/well in 3ul medium for SNB-19 cells in tissue culture treated plates. Compounds were added to cells and incubated for a specific time such as 6, 24, or 72 hours before addition of the reagent mixture of the ATP content assay kit at 1:1 ratio. After incubation at room temperature for 10 minutes, the luminescence intensity in assay plates was measured using a ViewLux plate reader (PerkinElmer). […] The percentage inhibitions of the decreased cell viability by small molecules were then calculated that indicate compound cytotoxicity.

Row | SMILES | Potency
1 | CC(C)[N+](C)(CCC(C(N)=O)(c1ccccc1)c1ccccc1)C(C)C | inactive
2 | COP(=S)(OC)SCN1C(=O)c2ccccc2C1=O | inactive
3 | COc1cccc2c1C(=O)c1c(O)c3c(c(O)c1C2=O)C[C@@](O)(C(=O)CO)CC3OC1CC(N2CCOC(OC)C2)C(O)C(C)O1 (some centres undefined) | inactive
4 | CC[n+]1c(-c2ccccc2)c2cc(N)ccc2c2ccc(N)cc21 | inactive
5 | O=S(=O)(CC1CS1)c1ccc(Oc2ccccc2)cc1 (centres undefined) | inactive
6 | CC(O)CN1CCN(CC(=O)[O-])CCN(CC(=O)[O-])CCN(CC(=O)[O-])CC1.[Gd+3] (centres undefined) | inactive
7 | O=C1CCC[C@@H]2[C@H]3CCCN4CCC[C@@H](CN12)[C@@H]34 | inactive
8 | Oc1ccc([C@H]2CNCc3c2ccc(O)c3O)cc1O | inactive
9 | CC(C)N[C@@H]1CCn2c(=O)[nH]c3cccc(c32)[C@@H]1O | inactive
10 | S=C(SSC(=S)N1CCCCC1)N1CCCCC1 | inactive
11 | O=C1C=CC[C@@H]2[C@H]3CCCN4CCC[C@@H](CN12)[C@@H]34 | inactive
12 | CN1CC[C@@]2(C)c3cc(OC(=O)Nc4ccccc4)ccc3N(C)[C@@H]12 | inactive
13 | Cc1ccc([N+](=O)[O-])[c]2c1[O][Hg]2 | 5.48 µM (active)
14 | CC(C)[C@H]1C(=O)N[C@H](CO)Cc2c[nH]c3cccc(c23)N1C | inactive
